Measurements published in PubChem BioAssay (NCI).
This is part of a sample that, as a whole, favours compounds with a hit. Of some 83,000 tested, about 20% had one in any assay.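 Method: cells in 96-well plates; compound added at one concentration; 48 h incubation; percent growth measured; values under 10 scored active.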 Active and inactive are the calls of the source.

What follows are molecules tested on HL-60(TB) leukemia (assay: NCI-60 one-dose screen, 48 h (100 = growth as untreated, 0 = no growth, -100 = all killed)). Details: 10 µM unless noted.
In the case of `Cc1ccc(NS(=O)(=O)c2ccc3c(c2)C2OCCC2C(c2ccc(C(=O)C(C)C)cc2)N3)cc1C` (stereo not given), the growth is reported as 20.4% (inactive). For `C=C1C(=O)O[C@@H]2C3C(=C(C)CC[C@@H]12)CC1O[C@]13C` (stereo not given in full), the growth was 77.6% [6.75 µM] (inactive). For `COc1ccc(-c2nc(SCCC(C)C)nc(N/N=C(/C)c3ccc(N)cc3)c2C#N)cc1`, the growth was 83.8% (inactive). `O=c1c2c(=NCCN3CCCC3)cc3c(=O)n(CCCN4CCOCC4)c(=O)c4ccc(c(O)n1CCCN1CCOCC1)c2c4-3` was tested, and the growth was -34.7% (active). In the case of `O=C(Oc1ccc2c(c1)sc1nc(-c3ccccc3)[nH]c(=O)c12)C(F)(F)F`, the growth is reported as 2.56% (active). With `COC(=O)c1nc(N)nc(C(=O)OC)c1C(=O)c1cccc2ccccc12` the growth was 107% (inactive). In the case of `O=c1ccc2ccc(OCCN3CCCCC3)cc2o1`, the growth is reported as -28% (active). For `COc1cc(Nc2ncc(F)c(Nc3ccc4c(n3)N(COP(=O)(O)O)C(=O)C(C)(C)O4)n2)cc(OC)c1OC`, the growth was 52.8% (inactive). `C/C(=N\OC(=O)Nc1ccccc1)c1ccccc1` was tested, and the growth was 119% (inactive). `FC(F)(F)Oc1ccc2c(c1)C[C@H]1C[C@@H](c3ccoc3)N2O1` was tested, and the growth was 104% (inactive). `CC(=O)OC(C(=O)O)c1ccccc1` (stereo not given) was tested, and the growth was 3.72% (active). `CCC(=O)Sc1ccccc1C(=O)Nc1ccc(Cl)cc1` was tested, and the growth was 37.6% (inactive). With `CCCCCCCCCCCCCCCCCC1=NCCN1CCNC(C)=O` the growth was 79.2% (inactive). `CC[C@]1(O)C[C@@H]2CN(CCc3c([nH]c4ccccc34)[C@@](C(=O)OC)(c3cc4c(cc3OC)N(C)[C@H]3[C@@](O)(C(N)=O)[C@H](O)[C@]5(CC)[C@@H]6C[C@@H]6CN6CC[C@]43[C@@H]65)C2)C1` was tested, and the growth was -3.28% (active). `CCCCOC(=O)Oc1ccc(C(=O)Oc2ccc(OCC)cc2)cc1` was tested, and the growth was 109% (inactive). `Cc1cc(Cl)c2c(N(C)C)cccc2n1` was tested, and the growth was 97.3% (inactive). `COc1ccc(-c2cc(/C=C3\C(=O)Nc4ccc(Cl)cc43)[nH]n2)cc1` was tested, and the growth was 22.6% (inactive). In the case of `O=[N+]([O-])c1cccc(-c2nc3sccn3c2-c2ccnc(NCCCNS(=O)(=O)c3ccc(C(F)(F)F)cc3)n2)c1`, the growth is reported as 0.27% (active). For `C=CCc1cc(Cl)cc2c(OC(C)=O)c(C(C)=O)c(-c3ccccc3)nc12`, the growth was 107% (inactive). `COc1ccc(OC)c(C2C(C#N)=C(N)Oc3cc(O)ccc32)c1` (stereo not given) was tested, and the growth was 88.6% (inactive). For `COC(=O)[C@H](Cc1cn(C)cn1)NC(=O)[C@@H](NC(=O)Nc1cc(C(F)(F)F)cc(C(F)(F)F)c1)C(C)C`, the growth was -73.5% [100 µM] (active). For `CC(C)=C(NC(=O)c1ccccc1)C(=O)O`, the growth was 110% (inactive). In the case of `Cc1cccc(NC(=O)c2sc3nc4c(cc3c2N)CCC4)c1C`, the growth is reported as 8.43% (active). For `Cc1ccc(O)c(N2C(=NCc3ccco3)NS(=O)(=O)c3cnccc32)c1`, the growth was 114% (inactive). In the case of `CC1Cc2ccccc2O1` (stereo not given), the growth is reported as 102% (inactive). For `CCCCCCCCCCCCCCCC1=NCC[N+]1(CCO)CCO`, the growth was 44.9% (inactive). With `CO[C@H]1CC[C@@]2(C)C(=CC[C@H]3[C@@H]4C[C@H](O)C[C@@]4(C)CC[C@@H]32)C1` the growth was 22.6% (inactive). In the case of `CSc1nc(Nc2cccc(NC(=O)CCl)c2)c(C#N)c(-c2cccc([N+](=O)[O-])c2)n1`, the growth is reported as 30.3% (inactive). For `NC(=N\N=C/Cc1ccccc1)/C(N)=N\N=C\Cc1ccccc1`, the growth was 70.8% (inactive). `CCCCCc1nc2c(c3c1CCCC3)CCCC2` was tested, and the growth was -15.2% (active). In the case of `CN(C)CC(=O)c1ccc2cc(Br)c3ccccc3c2c1`, the growth is reported as 53.4% (inactive). For `S=c1[nH]ccn1-c1ccccc1Cl`, the growth was 90% (inactive). With `CCn1cc(C(=O)NN=C2CCCCCC2)c(=O)c2ccc(C)nc21` the growth was 80.2% (inactive). In the case of `COC(=O)[C@H](C)NC(=O)NC(=O)NC(=O)CI`, the growth is reported as -51% (active). `O=C(O)c1ccc(-n2c(=O)c3ccccc3c3ccccc3c2=O)cc1` was tested, and the growth was 83.7% (inactive). In the case of `CCOC(=O)Nc1nccs1`, the growth is reported as 100% (inactive). For `CCN1CCN(C(=O)[C@]23CC[C@@H](C)[C@H](C)[C@@H]2C2=CC[C@@H]4[C@@]5(C)C/C(=C/c6cccnc6)C(=O)C(C)(C)[C@@H]5CC[C@@]4(C)[C@]2(C)CC3)CC1`, the growth was -38.2% (active). In the case of `FC(F)(F)Oc1cccc(-c2cc(NCCCCCCNc3cc(-c4cccc(OC(F)(F)F)c4)nc4ccc(N5CCCC5)cc34)c3cc(N4CCCC4)ccc3n2)c1`, the growth is reported as 21.7% (inactive). In the case of `COc1ccc(C2=NN3C(C2)c2cc(Br)ccc2OC3c2ccncc2)cc1` (stereo not given), the growth is reported as 93.5% (inactive). In the case of `NCC(O)C(O)C(O)C(O)CO` (stereo not given), the growth is reported as 114% (inactive).
